Assay results from PubChem BioAssay.
Activity calls are given as the source filed them. Rule as the data show it, unless noted: active = inhibition above about 80%; inactive = the rest.

How the values were obtained:
[1] = LFS_MB_P medulloblastoma growth inhibition, cell-based, chromothripsis tumors, cisplatin or BGB combos (AID 1671449); conditions: LFS_MB_P medulloblastoma cells;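 also: cells exposed for 96 hours; 0% = vehicle DMSO and 100% = killing by high DMSO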
[2] = HDN33 neuroblastoma growth inhibition, cell-based, chromothripsis tumors, cisplatin or BGB combos (AID 1671450); conditions: HDN33 neuroblastoma cells, stronger effect = higher value;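 also: cells exposed to compound for four days; 0% = vehicle DMSO and 100% = cell killing by high DMSO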
[3] = ICB984 medulloblastoma cell growth inhibition, synergistic combos for chromothripsis tumors, cisplatin or BGB combos (AID 1671451; call rule not given here;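 also: cells exposed for 96 hours before readout; 0% = vehicle DMSO and 100% = killing by high DMSO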); conditions: ICB984 medulloblastoma cells, drug combinations, stronger effect = higher value
[4] = LFS_MB_1R medulloblastoma cell growth inhibition, synergistic combos for chromothripsis tumors, cisplatin or BGB combos (AID 1671452); conditions: LFS_MB_1R medulloblastoma cells, stronger effect = higher value;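 also: cells exposed for 96 hours before readout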
[5] = HTB85 osteosarcoma cell growth inhibition, synergistic combos for chromothripsis tumors, BGB or cisplatin IC20 combos (AID 1671453); conditions: HTB85 osteosarcoma cells, drug combinations, stronger effect = higher value;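 also: cells exposed for 96 hours before readout; 0% = vehicle DMSO and 100% = high DMSO killing control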
[6] = CRL2098 osteosarcoma cell growth inhibition, synergistic combos for chromothripsis tumors, BGB or cisplatin IC20 combos (AID 1671454); conditions: CRL2098 osteosarcoma cells, drug combinations, stronger effect = higher value;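 also: cells exposed for 96 h before readout; 0% = vehicle DMSO and 100% = killing by high DMSO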
[7] = HD-MB03 medulloblastoma cell growth inhibition, synergistic combos for chromothripsis tumors, BGB or cisplatin IC20 combos (AID 1671455; in the data active = inhibition above about 83%;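 also: 0% = vehicle DMSO and 100% = high DMSO as cytotoxic control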); conditions: HD-MB03 medulloblastoma cells, stronger effect = higher value
[8] = UWB1.289 ovarian carcinoma cell growth inhibition, synergistic combos for chromothripsis tumors, BGB or cisplatin combos (AID 1671456); conditions: UWB1.289 ovarian carcinoma cells, stronger effect = higher value;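 also: cells exposed to compound for four days; 0% = vehicle DMSO and 100% = killing by high DMSO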
[9] = LFS_MB_2R medulloblastoma cell growth inhibition, synergistic combos for chromothripsis tumors, cisplatin combos (AID 1671457); conditions: LFS_MB_2R medulloblastoma cells, stronger effect = higher value;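 also: cells exposed to compound for four days before readout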
[10] = MDA-MB-436 breast carcinoma cell growth inhibition, synergistic combos for chromothripsis tumors, BGB or cisplatin combos (AID 1671458; call rule not given here;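 also: cells exposed for 96 hours; 0% = vehicle DMSO and 100% = killing by high DMSO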); conditions: MDA-MB-436 breast carcinoma growth inhibition, drug combinations, stronger effect = higher value
[11] = UWB1.289_BRCA1 ovarian cancer growth, cell-based, BGB or cisplatin combinations (AID 1671459); conditions: UWB1.289 BRCA1 ovarian carcinoma, drug combinations, stronger effect = higher value
[12] = human astrocyte viability loss, single and combined drugs, cytotoxicity control for chromothriptic childhood tumor combination screen, cell-based, BGB or cisplatin IC20 combos (AID 1671460); conditions: Human astrocytes, drug combinations, stronger effect = higher value;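 also: cells exposed to compounds for 96 hours before viability readout; 0% = vehicle and 100% = killing control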
[13] = growth inhibition of BT084 medulloblastoma cells, cell-based, ICGC_MB145, cisplatin and BGB IC40 combos (AID 1671461); conditions: drug combinations, stronger effect = higher value;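 also: cells exposed to drugs for 96 hours; 0% = vehicle DMSO and 100% = high DMSO full killing control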
[14] = growth inhibition of RCMB18 medulloblastoma cells, cell-based, cisplatin and BGB IC40 combos (AID 1671462); conditions: stronger effect = higher value;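 also: cells exposed to compound for four days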
[15] = growth inhibition of CRL1545 osteosarcoma cells, cell-based, cisplatin and BGB IC20 combos (AID 1671464); conditions: stronger effect = higher value;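 also: cells exposed to compound for 96 hours before readout; 0% = vehicle DMSO and 100% = high DMSO killing control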
[16] = at 0.5 µM, stronger effect = higher value
[17] = measured here: combination with BGB IC20, at 0.005 µM
[18] = measured here: combination with BGB IC40, at 0.005 µM
[19] = measured here: combination with BGB IC40, at 0.05 µM
[20] = measured here: combination with cisplatin, at 0.5 µM, stronger effect = higher value
[21] = measured here: combination with cisplatin, at 5 µM, stronger effect = higher value
[22] = measured here: with BGB IC20 combination, at 0.5 µM
[23] = measured here: with cisplatin IC20 combination, at 0.5 µM
[24] = measured here: 5 uM single agent, at 5 µM
[25] = measured here: combination with cisplatin, at 0.5 µM
[26] = measured here: combination with cisplatin, at 5 µM
[27] = measured here: with BGB IC20, at 0.5 µM
[28] = measured here: with BGB IC20, at 5 µM
[29] = measured here: with cisplatin IC20, at 0.5 µM
[30] = measured here: with cisplatin IC20, at 5 µM
[31] = measured here: combination with BGB at IC20, at 0.5 µM
[32] = measured here: combination with cisplatin at IC20, at 0.5 µM
[33] = measured here: combo with BGB at IC20, at 0.5 µM
[34] = measured here: combo with cisplatin at IC20, at 0.5 µM
[35] = measured here: inhibition with BGB combination, at 0.05 µM
[36] = measured here: inhibition with cisplatin combination, at 0.05 µM
[37] = measured here: BGB combination, at 0.5 µM
[38] = measured here: BGB combination, at 5 µM
[39] = measured here: cisplatin combination, at 0.5 µM
[40] = measured here: cisplatin combination, at 5 µM
[41] = BGB combination, concentration series, at 5 µM
[42] = cisplatin combination, concentration series, at 5 µM
[43] = measured here: combo with BGB IC20, at 0.5 µM
[44] = measured here: combo with cisplatin IC20, at 0.5 µM
[45] = cisplatin combination, at 0.5 µM
[46] = measured here: BGB IC40 combination 0.05 uM, at 0.05 µM

NC(=O)c1cccc2cn(-c3ccc(C4CCCNC4)cc3)nc12 (stereo not drawn)
inhibition [1, 16]: -22.2% (inactive) | inhibition [1, 17]: 9.92% | inhibition [1, 18]: -8.03% | inhibition [1, 19]: -6.95% | inhibition [1, 20]: -37.4% | inhibition [1, 21]: -29.2% | inhibition ([2]; BGB combo, at 5 µM): -13.1% | inhibition ([2]; at 0.5 µM): -12.8% (inactive) | inhibition ([2]; cisplatin combo, at 5 µM): 28.2% | inhibition [2, 22]: -14.6% | inhibition [2, 23]: -19.6% | inhibition ([2]; single agent, at 5 µM): 44.3% | inhibition ([3]; BGB IC20 combo, at 0.005 µM): -10.7% | inhibition ([3]; BGB IC40 combo, at 0.005 µM): -50.8% | inhibition ([3]; BGB IC40 combo, at 0.05 µM): -43.2% | inhibition ([3]; at 0.5 µM): -25.3% (inactive) | inhibition ([3]; cisplatin combo, at 0.05 µM): -48.9% | inhibition ([3]; cisplatin combo, at 0.5 µM): -42.4% | inhibition ([3]; cisplatin combo, at 5 µM): -33% | inhibition [3, 24]: -12.1% | inhibition ([4]; at 0.5 µM): -17.8% (inactive) | inhibition [4, 19]: -23.5% | inhibition [4, 25]: -55.4% | inhibition [4, 26]: -54.7% | inhibition ([5]; at 0.5 µM): -22% (inactive) | inhibition [5, 27]: -26.2% | inhibition [5, 28]: -8.36% | inhibition [5, 29]: -25.1% | inhibition [5, 30]: 8.74% | inhibition ([5]; single agent, at 5 µM): 31.7% | inhibition ([6]; at 0.5 µM): -34.1% (inactive) | inhibition [6, 31]: -52.1% | inhibition [6, 32]: -0.058% | inhibition ([7]; at 0.5 µM): -5.6% (inactive) | inhibition [7, 33]: -17.4% | inhibition [7, 34]: 6.18% | inhibition ([8]; at 0.5 µM): -3.23% (inactive) | inhibition [8, 35]: 2.85% | inhibition [8, 36]: -19.1% | inhibition ([9]; at 0.5 µM): -4.32% (inactive) | inhibition [9, 25]: -10.3% | inhibition [9, 26]: -4.18% | inhibition ([10]; at 0.5 µM): 13.9% (inactive) | inhibition [10, 37]: -2.85% | inhibition [10, 38]: -6.33% | inhibition [10, 39]: 15.6% | inhibition [10, 40]: 32.2% | inhibition [11, 41]: -5.8% | inhibition ([11]; at 0.5 µM): 0.96% (inactive) | inhibition [11, 42]: 23.7% | inhibition ([12]; at 0.5 µM): -10.9% (inactive) | inhibition [12, 43]: -10.9% | inhibition [12, 44]: -15.8% | inhibition ([13]; at 0.5 µM): -8.13% (inactive) | inhibition [13, 45]: -15.8% | inhibition ([13]; cisplatin combination, at 5 µM): -1.06% | inhibition [13, 46]: 4.73% | inhibition ([13]; single agent, at 5 µM): -30.1% | inhibition ([14]; at 0.5 µM): -4.94% (inactive) | inhibition ([14]; cisplatin combo, at 5 µM): -39.1% | inhibition ([14]; measured here: BGB IC40 combination, at 0.05 µM): -13.7% | inhibition [14, 25]: -10.1% | inhibition ([14]; single agent, at 5 µM): -43.2% | inhibition ([15]; at 0.5 µM): -29.8% (inactive) | inhibition [15, 22]: -55.3% | inhibition [15, 23]: -17% | inhibition ([15]; single agent, at 0.05 µM): -35.4% | inhibition ([15]; single agent, at 5 µM): 30.1%

CCC1(O)C(=O)OCc2c1cc1n(c2=O)Cc2cc3cc(O)ccc3nc2-1 (stereo not drawn)
inhibition [1, 16]: -23.8% (inactive) | inhibition [1, 17]: -39% | inhibition [1, 18]: -64.3% | inhibition [1, 19]: -39.2% | inhibition [1, 20]: -28.8% | inhibition [1, 21]: 80.4% | inhibition ([2]; BGB combo, at 5 µM): 96.2% | inhibition ([2]; at 0.5 µM): 75% (inactive) | inhibition ([2]; cisplatin combo, at 5 µM): 94.5% | inhibition [2, 22]: 83.6% | inhibition [2, 23]: 67.2% | inhibition ([2]; single agent, at 5 µM): 96% | inhibition ([3]; BGB IC20 combo, at 0.005 µM): -7.43% | inhibition ([3]; BGB IC40 combo, at 0.005 µM): -6.67% | inhibition ([3]; BGB IC40 combo, at 0.05 µM): 96.1% | inhibition ([3]; at 0.5 µM): -15.7% (inactive) | inhibition ([3]; cisplatin combo, at 0.05 µM): 96.4% | inhibition ([3]; cisplatin combo, at 0.5 µM): -28.1% | inhibition ([3]; cisplatin combo, at 5 µM): -59% | inhibition [3, 24]: -24.3% | inhibition ([4]; at 0.5 µM): 46% (inactive) | inhibition [4, 19]: -11.8% | inhibition [4, 25]: 91.8% | inhibition [4, 26]: 84.6% | inhibition ([5]; at 0.5 µM): 98% (active) | inhibition [5, 27]: 97.4% | inhibition [5, 28]: 98% | inhibition [5, 29]: 97.8% | inhibition [5, 30]: 99.5% | inhibition ([5]; single agent, at 5 µM): 99.6% | inhibition ([6]; at 0.5 µM): 43.5% (inactive) | inhibition [6, 31]: 62.2% | inhibition [6, 32]: 19% | inhibition ([7]; at 0.5 µM): 98.3% (active) | inhibition [7, 33]: 98% | inhibition [7, 34]: 98.2% | inhibition ([8]; at 0.5 µM): 83.6% (active) | inhibition [8, 35]: 5.35% | inhibition [8, 36]: 7.19% | inhibition ([9]; at 0.5 µM): -2.53% (inactive) | inhibition [9, 25]: 28.3% | inhibition [9, 26]: 65.3% | inhibition ([10]; at 0.5 µM): 65.8% (inactive) | inhibition [10, 37]: 59% | inhibition [10, 38]: 70.2% | inhibition [10, 39]: 63.8% | inhibition [10, 40]: 80.3% | inhibition [11, 41]: 95.1% | inhibition ([11]; at 0.5 µM): 89% (active) | inhibition [11, 42]: 102% | inhibition ([12]; at 0.5 µM): 73.4% (inactive) | inhibition [12, 43]: 82.6% | inhibition [12, 44]: 57.6% | inhibition ([13]; at 0.5 µM): 1.31% (inactive) | inhibition [13, 45]: 54.4% | inhibition ([13]; cisplatin combination, at 5 µM): -68.1% | inhibition [13, 46]: -44.1% | inhibition ([13]; single agent, at 5 µM): -0.722% | inhibition ([14]; at 0.5 µM): 24% (inactive) | inhibition ([14]; cisplatin combo, at 5 µM): 79.3%
